Results: PubChem BioAssay (NCI)
Compounds without any hit were thinned out: in the full panel of roughly 83,000, 20% have a hit.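 Activity criterion: percent growth below 10, measured after cells in 96-well plates were exposed to a single compound concentration for 48 hours.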 Unmarked numbers belong to inactive results. The source made the active and inactive calls.

Assays:
Assay in all cases: NCI-60 one-dose screen, 48 h (100 = growth as untreated, 0 = no growth, -100 = all killed)
Details in all cases: 10 µM unless noted
BT-549 breast = tested on: BT-549 breast
MDA-MB-435 melanoma = tested on: MDA-MB-435 melanoma
SW-620 colon = tested on: SW-620 colon
MCF7 breast = tested on: MCF7 breast
HCT-116 colon = tested on: HCT-116 colon
KM12 colon = tested on: KM12 colon
HCC-2998 colon = tested on: HCC-2998 colon

Compound	growth (BT-549 breast) [%]	growth (MDA-MB-435 melanoma) [%]	growth (SW-620 colon)	growth (MCF7 breast)	growth (HCT-116 colon)	growth (KM12 colon) [%]	growth (HCC-2998 colon) [%]
Nc1c(C(=O)Nc2ccccc2Cl)sc2nc3c(cc12)CN(Cc1ccccc1)CC3	93.8	107	94.1%	92.9%	103%	96.1	–
COc1ccc2nc(-c3ccc(OC)c(OC)c3)cc(-c3nnc(SCC(=O)Nc4ccc(/C(C)=N\O)cc4)n3-c3ccccc3)c2c1	56.4	84.9	89.6%	–	–	75.9	101
N#Cc1c(-c2ccc(F)cc2)nc(N=Nc2c(O)[nH]c3ccccc23)nc1N1CCOCC1	91.4	67.7	66.7%	64.4%	47.2%	75.1	–
O=C(CCc1nnco1)c1nc2ccc([N+](=O)[O-])cc2[nH]1	106	106	106%	–	–	102	93.4
C=C1C(=O)O[C@H]2[C@H]1CC/C(COC(=O)N1CCC[C@H]1C(=O)Nc1ccc(OC)c(C(N)=O)c1O)=C\CC[C@@]1(C)O[C@@H]21	38.5	44.3	2.83% (active)	12.1%	14.8%	67.2	–
COc1ccc(C2N(c3cc(OC)c(OC)c(OC)c3)C(=O)C2(F)F)cc1F (centres undefined)	35	12.9	21.2%	15.1%	5.76% (active)	22.9	–
CN1CCN(S(=O)(=O)O[C@@H]2C(=O)N(c3cc4c5ccccc5ccc4c4ccccc34)[C@H]2c2ccc(F)cn2)CC1	95.8	98.1	98.2%	87.4%	85.3%	91.1	–
C/C(=N/Nc1nc2ccccc2n1C)c1ccccn1	13.5	32.5	23.6%	3.47% (active)	2.75% (active)	19.7	–
CC(C)(C)c1ccc(O)c(Cc2cc(C(C)(C)C)ccc2O)c1	113	107	105%	72.5%	88.6%	100	–
CCCn1c2cc(OCc3cn(-c4ccc(Cl)cc4)nn3)ccc2c2ccnc(C)c21	87.2	101	74.8%	73.3%	41.6%	74.1	–
O=C1CCC23OC(c4ccccc4N12)C(O)C(O)C3O (centres undefined)	111	110	103%	100%	84.9%	104	–
